In PubChem BioAssay (Tox21):
Results filed as inconclusive are left out. Calls of active or inactive are those of the source. Unless noted, calls come from the whole dose curve; as a rule, active = well fitted curve in the direction sought with a large enough effect in the repeat runs; inconclusive = weak or mixed curves; inactive = no such curve, though single readings can be large; an effect the other way counts as inactive or inconclusive.

How the values were obtained:
[1] = A CellTox Green Cytotoxicity Assay to monitor cytotoxicity in HepG2 cells - 0 hour (AID 1224882); conditions: CellTox Green fluorescence; series mostly up to 76.8 µM; note: nearly all actives have a fitted effect of over 35% in size
In short: (§1)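 Continuous culture of HepG2 cells with a membrane-impermeant DNA dye; rising fluorescence marks dead cells. Compound exposure lasted up to 40 h at 37 C, with reads every 8 h from 0 h.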

[2] = A CellTox Green Cytotoxicity Assay to monitor cytotoxicity in HepG2 cells - 32 hour (AID 1224883); conditions: CellTox Green fluorescence; series mostly up to 76.8 µM; note: nearly all actives have a fitted effect of over 50% in size
In short: as §1

[3] = qHTS RealTime-Glo MT Cell Viability Assay in HepG2 cells - 16 hour (AID 1224885); conditions: RealTime-Glo luminescence; series mostly up to 76.8 µM; note: nearly all actives have a fitted effect of over 50% in size
In short: (§2)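 Viability was tracked continuously by NanoLuc luminescence from prosubstrate reduced by living HepG2 cells, at successive time points over 40 h of compound exposure. Cells with reagent were preincubated 5 h at 37 °C before compound addition.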

[4] = qHTS RealTime-Glo MT Cell Viability Assay in HEK293 cells - 24 hour (AID 1224886); conditions: RealTime-Glo luminescence; series mostly up to 76.8 µM; note: top concentration of the series differs between compounds; nearly all actives have a fitted effect of over 50% in size
In short: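 Viability tracked continuously by luminescence as live cells reduce a prosubstrate for NanoLuc; HEK293 cells preincubated 5 h, compound-treated at 37 C, and read at 0, 8, 16, 24, 32 and 40 h.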

[5] = qHTS RealTime-Glo MT Cell Viability Assay in HEK293 cells - 8 hour (AID 1224887); conditions: RealTime-Glo luminescence; series mostly up to 76.8 µM; note: top concentration of the series differs between compounds; nearly all actives have a fitted effect of over 50% in size
In short: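 qHTS format; HEK293 cells with NanoLuc/prosubstrate reagent, 37 C/5% CO2 for 5 h pre-dosing; compounds 23 nL in DMSO; luminescence at each time point reflects viable cells.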

[6] = qHTS RealTime-Glo MT Cell Viability Assay in HepG2 cells - 0 hour (AID 1224889); conditions: RealTime-Glo luminescence; series mostly up to 76.8 µM; note: nearly all actives have a fitted effect of over 50% in size
In short: as §2

[7] = A CellTox Green Cytotoxicity Assay to monitor cytotoxicity in HepG2 cells - 8 hour (AID 1224890); conditions: CellTox Green fluorescence; series mostly up to 76.8 µM; note: nearly all actives have a fitted effect of over 45% in size
In short: as §1

[8] = qHTS assay to identify small molecule antagonists of the estrogen receptor alpha (ER-alpha) signaling pathway using the BG1 cell line in the presence of 0.1 nM 17-beta-estradiol - cell viability counter screen (AID 1259241); conditions: VM7Luc4E2 (BG1) viability, CellTiter-Fluor protease, 22 h, 0.1 nM estradiol agonist added; series mostly up to 92.4 µM; note: nearly all actives have a fitted effect of over 40% in size
In short: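 Viability in VM7Luc4E2 cells after 22 hr compound exposure under 0.1 nM 17beta-estradiol stimulation, by CellTiter-Fluor.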

[9] = qHTS assay to identify small molecule antagonists of the androgen receptor (AR) signaling pathway using the MDA cell line in the presence of 0.5 nM R1881 - cell viability counter screen (AID 1259242); conditions: MDA-kb2 viability, CellTiter-Fluor protease fluorescence, 16 h; series mostly up to 92.4 µM; note: nearly all actives have a fitted effect of over 45% in size
In short: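 Fluorescence from CellTiter-Fluor, which reports protease activity of live cells, was read 30 min after reagent addition to MDA-kb2 cells that had been incubated 16 hr with compound and 0.5 nM R1881.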

[10] = target: Estrogen receptor (Homo sapiens) (UniProt P03372); test: qHTS assay to identify small molecule antagonists of the estrogen receptor alpha (ER-alpha) signaling pathway using the BG1 cell line in the presence of 0.1 nM 17-beta-estradiol (AID 1259244); conditions: VM7Luc4E2 (BG1) ERE-luciferase, antagonist mode, 0.1 nM E2, 22 h; series mostly up to 92.4 µM; note: nearly all actives have a fitted effect of over 50% in size; note: potency is the fitted concentration of half-maximal effect
Sequence of Estrogen receptor (Homo sapiens) (P03372 whole entry, looked up): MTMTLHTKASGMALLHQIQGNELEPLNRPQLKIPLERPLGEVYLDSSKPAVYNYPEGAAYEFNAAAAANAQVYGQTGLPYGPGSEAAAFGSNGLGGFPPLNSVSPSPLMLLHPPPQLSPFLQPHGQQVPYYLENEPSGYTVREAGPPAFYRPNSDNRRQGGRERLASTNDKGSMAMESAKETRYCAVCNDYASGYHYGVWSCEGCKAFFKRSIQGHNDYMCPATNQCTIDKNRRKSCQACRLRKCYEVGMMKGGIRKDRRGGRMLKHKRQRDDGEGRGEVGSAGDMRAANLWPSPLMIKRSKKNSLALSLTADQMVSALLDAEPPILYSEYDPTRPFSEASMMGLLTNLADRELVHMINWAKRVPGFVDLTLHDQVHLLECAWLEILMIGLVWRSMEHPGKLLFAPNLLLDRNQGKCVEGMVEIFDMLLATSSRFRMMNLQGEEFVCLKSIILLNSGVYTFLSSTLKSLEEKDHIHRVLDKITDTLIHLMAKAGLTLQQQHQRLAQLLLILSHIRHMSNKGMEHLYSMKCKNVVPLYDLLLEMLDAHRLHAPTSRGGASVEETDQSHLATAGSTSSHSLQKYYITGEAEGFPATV
In short: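 Quantitative high-throughput screen in VM7Luc4E2 cells: compound plus 0.1 nM E2 (final), 22 h, 37C, 5% CO2; ONE-Glo added, 30 min room temperature, luminescence measured.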

[11] = qHTS assay to identify small molecule phospholipidosis (PLD) inducers (AID 1259344; active = well fitted curve in the direction sought with a large enough effect; an effect the other way counts as inactive or inconclusive); conditions: HepG2 phospholipidosis, LipidTOX Red imaging, 24 h; series mostly up to 38.3 µM
In short: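 Quantitative HTS in HepG2: compound plus LipidTOX Red dye for 24 h, paraformaldehyde fixation with Hoechst 33342, widefield high-content imaging; amiodarone as positive and DMSO as negative control.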

[12] = qHTS assay to identify small molecule HDAC inhibitors (AID 1259364); conditions: HCT-116 HDAC-Glo I/II luminescence, 2 h; series mostly up to 92.4 µM; note: top concentration of the series differs between compounds; nearly all actives have a fitted effect of over 45% in size
In short: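 Endogenous HDAC class I/II activity was measured in wild-type HCT-116 cells by HDAC-Glo luminescence after 2 h compound treatment.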

[13] = qHTS assay to identify small molecule HDAC inhibitors - cell viability counter screen (AID 1259365); conditions: HCT-116 viability, CellTiter-Glo ATP luminescence, 2 h; series mostly up to 92.4 µM; note: nearly all actives have a fitted effect of over 50% in size
In short: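 Cytotoxicity was gauged in wild-type HCT-116 cells after a brief 2hr treatment with DMSO-dissolved compounds at 37C and 5% CO2, using CellTiter-Glo luminescence developed for 30min at room temperature.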

[14] = qHTS assay to identify small molecule antagonists of the sonic hedgehog signaling (Shh) pathway - cell viability counter screen (AID 1259367); conditions: NIH/3T3 Gli1-Luc viability, CellTiter-Fluor, 24 h; series mostly up to 92.4 µM; note: nearly all actives have a fitted effect of over 55% in size; note: potency is the fitted concentration of half-maximal effect
In short: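 Seed 3T3 Gli1-Luc cells at 2,000 per well; incubate 4 hr; add compound in DMSO, then conditioned medium; incubate at 37C with 5% CO2; add CellTiter-Fluor after 23 hr; read fluorescence 1 hr later.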

[15] = A CellTox Green Cytotoxicity Assay to monitor cytotoxicity in HEK293 cells - 32 hour (AID 1224881); conditions: CellTox Green fluorescence; series mostly up to 76.8 µM; note: nearly all actives have a fitted effect of over 40% in size
In short: (§3)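 Each value comes from one timepoint of a single continuous run in which HEK293 cells with CellTox Green were exposed to compound for up to 40 h at 37 C, dye fluorescence rising with cell death.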

[16] = A CellTox Green Cytotoxicity Assay to monitor cytotoxicity in HEK293 cells - 8 hour (AID 1224884); conditions: CellTox Green fluorescence; series mostly up to 76.8 µM; note: nearly all actives have a fitted effect of over 35% in size; note: potency is the fitted concentration of half-maximal effect
In short: as §3

[17] = qHTS assay to identify small molecule agonists of the sonic hedgehog signaling (Shh) pathway - cell viability counter screen (AID 1259366); conditions: NIH/3T3 Gli1-Luc viability, CellTiter-Fluor, 24 h; series mostly up to 92.4 µM; note: nearly all actives have a fitted effect of over 50% in size; note: potency is the fitted concentration of half-maximal effect
In short: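 Stable Gli1-Luc NIH/3T3 clone, 2,000 cells/well. Compound exposure 24hr at 37C. Read-out: CellTiter-Fluor fluorescence.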

[18] = qHTS assay to identify small molecule agonists of the sonic hedgehog signaling (Shh) pathway (AID 1259368; calls by dose curve;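 note: NIH/3T3-derived 3T3Gli1-Luc cells carrying a stable Gli1-driven firefly luciferase reporter; nearly all actives have a fitted effect of over 15% in size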); conditions: NIH/3T3 Gli1-Luc reporter, luciferase, 24 h, active compounds read high; series mostly up to 92.4 µM
In short: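 Luminescent signal was taken as a measure of Gli1-controlled luciferase expression in stably transfected NIH/3T3-derived cells that had been treated for 24 hr with compounds delivered in DMSO.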

[19] = target: Androgen receptor (Homo sapiens) (UniProt P10275); test: qHTS assay to identify small molecule antagonists of the androgen receptor (AR) signaling pathway using the MDA cell line in the presence of 0.5 nM R1881 (AID 1259243); conditions: MDA-kb2 MMTV-luciferase, R1881 0.5 nM, 16 h; series mostly up to 92.4 µM; note: nearly all actives have a fitted effect of over 50% in size; note: potency is the fitted concentration of half-maximal effect
Sequence of Androgen receptor (Homo sapiens) (P10275 whole entry, looked up): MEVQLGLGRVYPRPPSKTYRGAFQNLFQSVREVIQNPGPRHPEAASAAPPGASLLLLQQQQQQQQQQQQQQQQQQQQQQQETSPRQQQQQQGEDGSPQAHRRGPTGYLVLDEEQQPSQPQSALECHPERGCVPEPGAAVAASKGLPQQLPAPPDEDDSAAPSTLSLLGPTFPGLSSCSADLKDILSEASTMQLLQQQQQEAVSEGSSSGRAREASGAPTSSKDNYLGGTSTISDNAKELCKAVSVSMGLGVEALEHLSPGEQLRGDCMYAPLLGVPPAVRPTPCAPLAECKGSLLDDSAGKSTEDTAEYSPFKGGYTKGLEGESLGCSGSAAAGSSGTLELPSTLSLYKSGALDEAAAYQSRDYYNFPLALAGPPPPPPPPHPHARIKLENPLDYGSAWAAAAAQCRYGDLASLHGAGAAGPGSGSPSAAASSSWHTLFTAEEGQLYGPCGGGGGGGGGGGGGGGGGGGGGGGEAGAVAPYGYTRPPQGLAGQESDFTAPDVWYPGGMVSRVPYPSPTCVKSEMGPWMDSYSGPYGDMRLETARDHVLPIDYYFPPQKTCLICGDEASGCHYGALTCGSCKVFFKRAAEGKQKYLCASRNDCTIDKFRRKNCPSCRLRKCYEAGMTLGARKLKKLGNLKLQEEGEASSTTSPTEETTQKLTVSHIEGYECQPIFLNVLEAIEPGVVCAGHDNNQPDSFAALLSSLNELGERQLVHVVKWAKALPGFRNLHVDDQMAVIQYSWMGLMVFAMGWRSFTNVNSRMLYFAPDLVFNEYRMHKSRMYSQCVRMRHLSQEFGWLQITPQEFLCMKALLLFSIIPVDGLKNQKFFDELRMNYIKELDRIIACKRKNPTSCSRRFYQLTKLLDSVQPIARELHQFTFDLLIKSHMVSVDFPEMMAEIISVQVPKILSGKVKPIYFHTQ
In short: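 Inhibition of R1881 (0.5 nM final) induced reporter signal was measured in human MDA-kb2 cells; note the MMTV promoter also responds to GR. Exposure lasted 16 hr at 37C.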

[20] = A CellTox Green Cytotoxicity Assay to monitor cytotoxicity in HEK293 cells - 16 hour (AID 1224888); conditions: CellTox Green fluorescence; series mostly up to 76.8 µM; note: nearly all actives have a fitted effect of over 35% in size
In short: as §3
% is set by controls: 0 for no effect and ±100 for the full control effect.

CCc1cc2c(s1)-n1c(C)nnc1CN=C2c1ccccc1Cl
inactive: outcome [1] | Potency [2] | Potency [3] | Potency [4] | Potency [5] | Potency [6] | Potency [7] | outcome [8] | outcome [9] | PLD induction [11] -2.33% [at 1.53 µM] | Potency [12] | outcome [13] | Potency [14]
active: Potency [10] 18.8 µM

CC(C)(C)C(=O)C(Oc1ccc(Cl)cc1)n1cncn1 (centres undefined)
inactive: Potency [15] | Potency [2] | Potency [16] | Potency [3] | Potency [5] | Potency [6] | Potency [7] | outcome [8] | Potency [10] | outcome [13] | Potency [14]

CSc1nc(N=[N+]=[N-])nc(NC(C)C)n1
inactive: Potency [15] | Potency [2] | Potency [16] | Potency [3] | Potency [6] | outcome [8] | outcome [9] | Potency [10] | Potency [12] | Potency [17] | Potency [14] | outcome [18]

COc1ccc2c(c1OC)CN1CCc3cc4c(cc3C1C2)OCO4 (centres undefined)
inactive: Potency [15] | Potency [2] | Potency [16] | Potency [3] | Potency [5] | Potency [6] | outcome [8] | outcome [9] | outcome [11] | outcome [13] | Potency [17] | Potency [14]
active: Potency [19] 26.6 µM

COC(=O)c1ccccc1S(=O)(=O)NC(=O)N(C)c1nc(C)nc(OC)n1
inactive: Potency [15] | Potency [2] | Potency [16] | Potency [3] | Potency [5] | Potency [20] | Potency [6] | Potency [7] | outcome [8] | outcome [9] | Potency [10] | Potency [12] | Potency [17] | Potency [14] | outcome [18]

NC(=S)C(N)=S
inactive: outcome [1] | Potency [2] | Potency [16] | Potency [3] | Potency [4] | Potency [5] | Potency [20] | Potency [6] | Potency [7] | outcome [8] | Potency [10] | Potency [12] | outcome [13] | Potency [17] | Potency [14] | outcome [18]

O=C(Nc1ccccc1)c1ccccc1I
inactive: Potency [15] | Potency [2] | Potency [16] | Potency [3] | Potency [5] | Potency [20] | Potency [6] | Potency [7] | outcome [8] | outcome [9] | Potency [19] | Potency [10] | Potency [17] | outcome [18]

c1ccc(N2CCNCC2)cc1
inactive: Potency [15] | Potency [2] | Potency [16] | Potency [3] | Potency [5] | Potency [20] | Potency [6] | Potency [7] | outcome [8] | outcome [9] | Potency [19] | Potency [12] | outcome [13] | Potency [17] | Potency [14] | outcome [18]

CC1(C(=O)Nc2ccc(O)c(Cl)c2Cl)CCCCC1
inactive: Potency [16] | Potency [20] | Potency [6] | outcome [8] | outcome [9] | Potency [12] | outcome [13] | outcome [18]
active: Potency [17] 43.3 µM | Potency [14] 43.3 µM

CCC(=O)C(CCN(C)C)(c1ccccc1)c1ccccc1
inactive: Potency [15] | Potency [2] | Potency [16] | Potency [4] | Potency [5] | Potency [20] | Potency [6] | Potency [7] | outcome [8] | outcome [9] | Potency [19] | Potency [12] | outcome [13] | Potency [17] | Potency [14] | outcome [18]

O=C(Cc1ccccc1)OCc1ccccc1
inactive: outcome [1] | Potency [2] | Potency [16] | Potency [3] | Potency [4] | Potency [5] | Potency [6] | Potency [7] | outcome [8] | Potency [10] | outcome [13] | Potency [17] | Potency [14]

CCCCP(CCCC)CCCC
inactive: Potency [15] | Potency [2] | Potency [16] | Potency [3] | Potency [5] | Potency [20] | Potency [7] | outcome [8] | outcome [9] | Potency [10] | Potency [17] | Potency [14] | outcome [18]

Cc1ccccc1CO[C@@H]1C[C@@]2(C(C)C)CC[C@]1(C)O2
inactive: outcome [1] | Potency [2] | Potency [16] | Potency [3] | Potency [5] | Potency [20] | Potency [6] | Potency [7] | outcome [8] | Potency [12] | outcome [13] | Potency [17] | outcome [18]

Cc1ncc2n1-c1ccc(Cl)cc1C(c1ccccc1F)=NC2
inactive: Potency [15] | Potency [2] | Potency [3] | Potency [5] | Potency [20] | Potency [6] | Potency [7] | outcome [8] | outcome [9] | outcome [11] | Potency [12] | Potency [17] | Potency [14] | outcome [18]

CC(C(O)c1ccccc1)N(C)C/C=C/c1ccccc1 (centres undefined)
inactive: Potency [15] | Potency [16] | Potency [3] | Potency [5] | Potency [20] | Potency [6] | Potency [7] | outcome [8] | outcome [9] | Potency [19] | Potency [10] | Potency [12] | outcome [13] | Potency [17] | Potency [14] | outcome [18]

CC1(C)C(=O)NC(=O)NC1=O
active: Potency [16] 49 µM
inactive: outcome [1] | Potency [2] | Potency [3] | Potency [5] | Potency [7] | outcome [8] | outcome [9] | Potency [10] | outcome [13] | Potency [17] | Potency [14] | outcome [18]
